# Only a sample is shown.
# aSyn 5UTR act – Activators via SNCA 5'UTR binding, MLPCN. alpha-synuclein 5'UTR reporter, activators screen. activity score, % (tested at 7.5 µM), hits read low. hit rate 7.1% among 300,000; in the data active means activity score below about -60%
# Starred values were filed as active, the others as inactive.
SMILES,aSyn 5UTR act
CCC(C)C(=O)N1CCCC(c2nc(-c3cccs3)no2)C1 (stereo not drawn),-126*
COc1ccc(/C=C/C(=O)NC(=S)N2CCSCC2)cc1,-65*
CCOc1ccc2cc(C(=O)c3ccccc3)c(=O)oc2c1,-161*
CCN(CC)c1ccc(C(=O)Nc2cccc(F)c2)cc1,-77*
Cc1cccnc1Nc1nc(-c2ccc(O)cc2)cs1,-231*
CCCC(=O)Nc1ccc(-c2csc(-c3cccnc3)n2)cc1,-114*
COc1ccc(OCc2cc(C(=O)N(C)Cc3cc(C)no3)no2)c(Cl)c1,-182*
CCOc1cc(/C=N/NC(=O)Nc2ccccc2)ccc1O,-197*
O=C(Nc1cnn(Cc2ccc(F)cc2)c1)c1noc2c1CCCC2,-105*
Cc1nc(-c2ccccc2)sc1C1(C)CC(c2ccccc2F)=NO1 (stereo not drawn),-76*
CCOC(=O)c1sc(NC(=O)c2cccc(S(=O)(=O)N3c4ccccc4CC3C)c2)cc1C (stereo not drawn),80
O=C(Cc1c[nH]c2ccccc12)Nc1nc2ccccc2[nH]1,-101*
O=c1nc2c(-c3ccccc3F)n[nH]n2c2ccccc12,-146*
OCc1cn(-c2ccccc2)nc1-c1ccc2c(c1)OCCO2,-133*
Cc1ccc2nc(-c3ccc(N4C(=O)CC(N5CCC(C(N)=O)CC5)C4=O)cc3)sc2c1 (stereo not drawn),-72*
NC(=O)c1cc(-c2csc(-c3cccnc3)n2)ccc1O,-102*
Brc1ccc(-c2csc(-c3c[nH]c4ccccc34)n2)cc1,-183*
COc1ccc(N2C(=S)N(C(=O)c3ccccc3)C(=Nc3ccccc3)C2=Nc2ccccc2)cc1,-120*
Cc1cc(-c2nnco2)c(C)n1-c1ccccc1,-101*
C/C(=N\NC(=O)c1cc(O)ccc1O)c1cccc(NC(=O)c2ccc(Cl)cc2)c1,-99*
Cc1noc(C)c1CSc1nc2[nH]ncc2c(=O)n1-c1ccccc1,51
CC(C)c1ccc(CNc2c([N+](=O)[O-])c(=O)oc3ccccc23)cc1,-71*
COc1ccc(-c2csc(N3CCOCC3)n2)cc1OC,-80*
C/C(=N\Nc1nc(C)cc(-c2ccccc2)n1)c1ccccc1,-102*
CCNC(=O)COC(=O)c1ccc(-c2nc3ccccc3s2)s1,-67*
SMILES,aSyn 5UTR act
N#C/C(C(=O)N1CCOCC1)=C1\Nc2ccccc2S1,-65*
CCCn1nnnc1SCC(=O)c1ccc2c(c1)OCCO2,-83*
Cc1ccc(-c2nnc(NC3CCCC3)s2)cc1,-143*
CN(C)S(=O)(=O)c1cc(NC(=O)c2cc(=O)c3ccccc3o2)ccc1Cl,-66*
O=C(CSc1n[nH]c(-c2ccccn2)n1)Nc1ccc(F)cc1,73
Cc1cccc(NC(=O)c2ccc(N(C)C3CCCCC3)c([N+](=O)[O-])c2)n1,-64*
CCOC(=O)c1sc(NC(=O)C2CCC2)cc1C,-110*
Cc1ccccc1NC(=O)c1ccc2c(c1)OCCO2,-157*
Cc1cccc(C)c1N=C1SC(CC(=O)Nc2c(C)cccc2C)C(=O)N1CCc1ccccn1 (stereo not drawn),67
CC1=C(CO)C(=O)OC([C@@H](C)C2CC[C@H]3C4C[C@H]5O[C@]56[C@@H](O)C=CC(=O)[C@]6(C)C4CC[C@]23C)C1 (stereo partly drawn),-91*
O=C(NCCc1ccccc1F)c1cccc2cccnc12,-147*
Cc1ccc(C)c(NC(=O)c2cc(=O)c3ccccc3o2)c1,-134*
CCOc1ccc(-c2noc(CCC(=O)O)n2)cc1,60
COc1cccc(N2CCN(C(=O)c3ccc(CS(=O)c4ccccc4Cl)o3)CC2)c1 (stereo not drawn),110
CCCCN(CCCC)C(=S)N/N=C/c1c(C)[nH]n(-c2ccccc2)c1=O,93
Fc1ccc(NC(=S)N2N=CCC2c2ccccc2)cc1 (stereo not drawn),-101*
C#CCSc1nnc(-c2ccc(OC)cc2)o1,-266*
Cc1ccc2c(C)c(C(=O)Nc3cccnc3)oc2c1,-201*
COc1ccc(C2=CC(c3sccc3C)n3nnnc3N2)cc1 (stereo not drawn),-130*
COc1cccc(NC(=O)Nc2ccc3c(c2)CCC3)c1,-130*
Cc1ccc(C(=O)/C=C\C(=O)c2ccc(C)cc2)cc1,-63*
COc1cccc(C(=O)Nc2ccccc2F)c1,-73*
COc1cc(SC)ccc1C(=O)Nc1ccccc1C#N,-192*
CC1CCC2(CC1)NC(=O)N(CC(=O)Nc1ccc3c(c1)OCCO3)C2=O (stereo not drawn),-100*
O=C(Nc1ccccn1)c1ccc(NC(=O)c2ccco2)cc1,-141*
SMILES,aSyn 5UTR act
Cc1cc(C(=O)COC(=O)c2cccn2C)c(C)n1Cc1ccco1,77
O=C(NCC1CCCO1)c1cc(-c2ccc(F)cc2)no1 (stereo not drawn),-264*
CCOc1ccc(C(=O)Oc2ccc(NC(C)=O)cc2)cc1,80
O=S1(=O)CCN2C=C(Br)C=C(Br)C2=N1,-72*
Cc1nc(-c2ccc(NC(=O)CC(C)C)cc2)cs1,-143*
O=C(Nc1ccc2ccccc2n1)c1ccccc1Br,-146*
CCc1nnc(NC(=O)Nc2ccccc2OC)s1,-70*
O=C(O)c1ccc(N=Nc2c(O)[nH]c3cc(Cl)ccc23)cc1,-294*
COc1ccc(NC(=O)c2ccco2)c(OC)c1,-128*
CN(C)/C=N/c1cnc(C(=O)c2ccc(Cl)cc2)n1C,-202*

# High-throughput results from PubChem.
